From the supplement of paper PMC10849652
About 8,800 targets were measured; listed, in parts, are those with a hit and a random draw of the rest. About 0.5% of all pairs of compound and target were hits. Values without a mark were called inactive.

compound: Cc1cc(Nc2cc(N3CCN(C)CC3)nc(Sc3ccc(NC(=O)C4CC4)cc3)n2)n[nH]1 [tozasertib]; assay: log2 fold change, soluble protein after heating vs DMSO (PISA); higher = thermal stabilisation; K562 lysate, 10 uM; active = over 0.2 and 3.5 SD of the protein, either way, in both replicates (recomputed)
Method in brief: (§1)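 A 30 min treatment with 10 μM compound was applied to crude K562 extract at 1 mg/mL protein in PBS pH 7.4 with 1 mM MgCl2. Heating for 3 min spanned 48°C-58°C, after which aliquots were pooled, adjusted to 0.5% NP-40 at 4°C and spun at 21,000xg for 90 min. TMTpro 16plex LC-MS/MS of the supernatant, with channel sums equalised, gave values recorded as log-two fold change in thermal stability against solvent controls, from duplicates.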

UniProt Q8TCD6, sequence (Q8TCD6 whole entry, looked up): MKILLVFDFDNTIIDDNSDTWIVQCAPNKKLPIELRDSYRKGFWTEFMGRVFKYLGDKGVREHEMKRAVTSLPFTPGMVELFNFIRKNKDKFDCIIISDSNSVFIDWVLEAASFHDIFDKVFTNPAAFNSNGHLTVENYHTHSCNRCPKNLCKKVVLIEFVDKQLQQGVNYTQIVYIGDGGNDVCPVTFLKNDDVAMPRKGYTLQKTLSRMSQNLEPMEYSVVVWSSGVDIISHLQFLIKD
UniProt Q29RF7, sequence (Q29RF7 whole entry, looked up): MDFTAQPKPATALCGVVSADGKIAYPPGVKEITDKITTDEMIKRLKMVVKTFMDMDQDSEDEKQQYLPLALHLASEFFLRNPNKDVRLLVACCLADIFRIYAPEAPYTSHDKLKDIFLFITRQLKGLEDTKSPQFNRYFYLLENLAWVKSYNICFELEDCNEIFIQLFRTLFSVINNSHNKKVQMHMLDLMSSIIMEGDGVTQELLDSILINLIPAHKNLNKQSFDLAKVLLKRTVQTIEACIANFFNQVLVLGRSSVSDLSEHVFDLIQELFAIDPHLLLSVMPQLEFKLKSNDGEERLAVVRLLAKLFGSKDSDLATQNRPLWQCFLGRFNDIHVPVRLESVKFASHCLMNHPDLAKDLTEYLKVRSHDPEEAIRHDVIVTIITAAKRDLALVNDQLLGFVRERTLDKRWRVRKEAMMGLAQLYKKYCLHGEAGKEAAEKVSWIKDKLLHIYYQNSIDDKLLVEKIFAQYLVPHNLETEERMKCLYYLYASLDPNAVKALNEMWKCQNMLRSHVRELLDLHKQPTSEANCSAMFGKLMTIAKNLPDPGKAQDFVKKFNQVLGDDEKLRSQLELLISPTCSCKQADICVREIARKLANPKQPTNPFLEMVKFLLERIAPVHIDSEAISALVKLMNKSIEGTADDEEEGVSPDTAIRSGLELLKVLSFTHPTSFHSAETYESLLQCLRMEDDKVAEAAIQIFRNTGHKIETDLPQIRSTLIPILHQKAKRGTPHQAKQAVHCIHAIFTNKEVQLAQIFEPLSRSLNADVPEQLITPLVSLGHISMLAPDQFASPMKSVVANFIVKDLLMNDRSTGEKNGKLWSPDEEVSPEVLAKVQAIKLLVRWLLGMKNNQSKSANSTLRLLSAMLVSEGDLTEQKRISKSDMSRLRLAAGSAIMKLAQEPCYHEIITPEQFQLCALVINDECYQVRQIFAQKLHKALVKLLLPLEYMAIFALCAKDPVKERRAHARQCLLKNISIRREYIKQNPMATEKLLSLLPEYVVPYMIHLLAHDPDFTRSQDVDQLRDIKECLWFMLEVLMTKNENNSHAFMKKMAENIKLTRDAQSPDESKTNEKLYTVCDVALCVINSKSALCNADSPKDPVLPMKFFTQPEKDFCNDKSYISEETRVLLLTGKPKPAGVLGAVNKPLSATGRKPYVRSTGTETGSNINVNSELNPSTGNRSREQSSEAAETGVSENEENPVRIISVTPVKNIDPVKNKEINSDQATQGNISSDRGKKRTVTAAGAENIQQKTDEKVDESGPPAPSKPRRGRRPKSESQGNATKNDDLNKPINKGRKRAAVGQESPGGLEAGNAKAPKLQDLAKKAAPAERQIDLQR
UniProt Q5VU43, sequence (Q5VU43 whole entry, looked up): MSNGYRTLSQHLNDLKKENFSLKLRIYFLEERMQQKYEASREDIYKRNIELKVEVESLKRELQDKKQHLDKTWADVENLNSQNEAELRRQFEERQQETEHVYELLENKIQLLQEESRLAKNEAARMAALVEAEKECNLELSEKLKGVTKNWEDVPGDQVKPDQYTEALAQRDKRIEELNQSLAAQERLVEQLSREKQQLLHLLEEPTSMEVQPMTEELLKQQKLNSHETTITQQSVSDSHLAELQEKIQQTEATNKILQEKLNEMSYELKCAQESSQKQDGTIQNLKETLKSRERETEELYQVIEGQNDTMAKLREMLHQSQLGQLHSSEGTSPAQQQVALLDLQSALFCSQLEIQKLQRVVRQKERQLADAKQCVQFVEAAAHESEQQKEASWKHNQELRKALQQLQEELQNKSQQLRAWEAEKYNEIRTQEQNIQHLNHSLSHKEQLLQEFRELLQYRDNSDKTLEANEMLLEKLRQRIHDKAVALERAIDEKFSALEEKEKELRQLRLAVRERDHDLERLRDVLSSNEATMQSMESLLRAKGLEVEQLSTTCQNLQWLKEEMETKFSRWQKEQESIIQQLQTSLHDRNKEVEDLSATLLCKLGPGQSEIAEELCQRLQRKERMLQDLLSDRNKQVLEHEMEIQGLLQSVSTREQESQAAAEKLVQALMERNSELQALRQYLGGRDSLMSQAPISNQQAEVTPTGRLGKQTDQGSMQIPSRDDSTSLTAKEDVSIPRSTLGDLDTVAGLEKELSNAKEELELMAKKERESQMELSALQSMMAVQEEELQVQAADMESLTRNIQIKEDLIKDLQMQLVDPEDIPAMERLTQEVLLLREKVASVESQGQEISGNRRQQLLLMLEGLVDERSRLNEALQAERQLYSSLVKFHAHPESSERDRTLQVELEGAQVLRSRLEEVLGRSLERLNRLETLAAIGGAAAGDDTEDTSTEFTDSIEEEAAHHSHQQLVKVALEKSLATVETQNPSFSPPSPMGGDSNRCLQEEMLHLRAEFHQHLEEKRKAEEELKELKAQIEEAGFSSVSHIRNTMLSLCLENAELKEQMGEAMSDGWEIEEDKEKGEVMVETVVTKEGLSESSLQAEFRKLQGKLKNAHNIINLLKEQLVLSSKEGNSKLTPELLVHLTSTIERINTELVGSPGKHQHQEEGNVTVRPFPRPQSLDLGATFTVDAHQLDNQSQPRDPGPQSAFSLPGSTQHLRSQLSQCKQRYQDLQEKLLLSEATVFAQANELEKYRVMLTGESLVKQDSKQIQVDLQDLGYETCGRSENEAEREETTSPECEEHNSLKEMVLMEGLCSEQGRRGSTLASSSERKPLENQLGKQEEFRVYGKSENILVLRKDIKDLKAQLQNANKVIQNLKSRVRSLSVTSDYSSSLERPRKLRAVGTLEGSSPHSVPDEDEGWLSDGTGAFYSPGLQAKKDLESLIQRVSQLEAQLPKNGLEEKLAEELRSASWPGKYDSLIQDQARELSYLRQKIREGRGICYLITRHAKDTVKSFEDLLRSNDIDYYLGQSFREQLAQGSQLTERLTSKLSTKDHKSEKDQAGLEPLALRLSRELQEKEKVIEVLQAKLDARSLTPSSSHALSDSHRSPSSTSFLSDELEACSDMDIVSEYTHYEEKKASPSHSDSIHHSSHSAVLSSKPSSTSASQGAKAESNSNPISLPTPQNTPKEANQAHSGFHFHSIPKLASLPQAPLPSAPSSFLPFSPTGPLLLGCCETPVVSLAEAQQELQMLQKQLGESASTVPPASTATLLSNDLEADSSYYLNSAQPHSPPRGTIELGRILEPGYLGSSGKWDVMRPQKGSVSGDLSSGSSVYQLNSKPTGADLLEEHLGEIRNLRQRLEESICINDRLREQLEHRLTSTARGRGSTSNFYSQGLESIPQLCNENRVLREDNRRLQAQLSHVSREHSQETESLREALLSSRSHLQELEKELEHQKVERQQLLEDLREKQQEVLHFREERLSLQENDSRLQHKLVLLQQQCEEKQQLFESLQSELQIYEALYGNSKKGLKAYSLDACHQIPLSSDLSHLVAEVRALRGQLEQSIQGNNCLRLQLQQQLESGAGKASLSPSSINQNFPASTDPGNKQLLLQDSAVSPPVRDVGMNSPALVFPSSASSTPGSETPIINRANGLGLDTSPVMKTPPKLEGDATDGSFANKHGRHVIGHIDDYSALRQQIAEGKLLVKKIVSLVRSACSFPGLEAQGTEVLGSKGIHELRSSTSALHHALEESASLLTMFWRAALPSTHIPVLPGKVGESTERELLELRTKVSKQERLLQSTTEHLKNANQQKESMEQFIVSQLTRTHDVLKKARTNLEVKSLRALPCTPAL
UniProt Q96CD2, sequence (Q96CD2 whole entry, looked up): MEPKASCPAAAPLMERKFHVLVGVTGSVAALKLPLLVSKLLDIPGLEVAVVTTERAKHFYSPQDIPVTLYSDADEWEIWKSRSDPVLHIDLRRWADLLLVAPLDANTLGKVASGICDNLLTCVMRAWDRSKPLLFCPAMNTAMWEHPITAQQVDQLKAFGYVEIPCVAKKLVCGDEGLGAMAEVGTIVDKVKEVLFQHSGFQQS
UniProt Q96S99, sequence (Q96S99 whole entry, looked up): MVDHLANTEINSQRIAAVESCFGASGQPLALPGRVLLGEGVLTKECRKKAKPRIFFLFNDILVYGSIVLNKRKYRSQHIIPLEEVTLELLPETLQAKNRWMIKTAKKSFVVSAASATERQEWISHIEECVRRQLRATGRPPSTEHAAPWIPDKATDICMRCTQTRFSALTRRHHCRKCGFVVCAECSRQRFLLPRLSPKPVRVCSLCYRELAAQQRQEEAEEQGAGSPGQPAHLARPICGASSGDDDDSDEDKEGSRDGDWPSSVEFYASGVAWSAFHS
UniProt Q13362, sequence (Q13362 whole entry, looked up): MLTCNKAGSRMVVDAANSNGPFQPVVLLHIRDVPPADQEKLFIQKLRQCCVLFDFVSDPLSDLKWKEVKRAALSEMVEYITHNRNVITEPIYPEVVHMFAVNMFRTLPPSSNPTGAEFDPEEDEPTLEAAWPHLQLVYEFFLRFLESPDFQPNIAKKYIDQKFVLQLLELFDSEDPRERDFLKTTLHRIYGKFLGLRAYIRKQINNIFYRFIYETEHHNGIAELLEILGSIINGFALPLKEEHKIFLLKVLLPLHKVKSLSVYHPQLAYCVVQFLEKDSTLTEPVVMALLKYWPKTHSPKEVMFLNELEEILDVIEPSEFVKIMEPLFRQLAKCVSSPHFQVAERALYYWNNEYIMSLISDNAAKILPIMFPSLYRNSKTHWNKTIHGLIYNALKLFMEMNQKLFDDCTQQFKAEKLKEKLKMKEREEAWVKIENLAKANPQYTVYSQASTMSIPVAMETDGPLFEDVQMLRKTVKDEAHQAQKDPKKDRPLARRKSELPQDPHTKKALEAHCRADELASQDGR
UniProt P07737, sequence (P07737 whole entry, looked up): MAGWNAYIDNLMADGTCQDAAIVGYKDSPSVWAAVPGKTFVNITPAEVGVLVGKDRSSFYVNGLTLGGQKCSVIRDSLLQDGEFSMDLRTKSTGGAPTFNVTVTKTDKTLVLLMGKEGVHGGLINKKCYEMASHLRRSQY

| Target | log2 fold change |
| --- | --- |
| PUS1 (UniProt Q9Y606) | 0.012 |
| PTPN23 (UniProt Q9H3S7) | 0.013 |
| PDCD6IP (UniProt Q8WUM4) | 0.033 |
| PMS2 (UniProt P54278) | -0.014 |
| PSTPIP2 (UniProt Q9H939) | 0.012 |
| PUM1 isoform 3 (UniProt Q14671) | 0.01 |
| PICALM (UniProt Q13492) | 0.013 |
| PTPN1 (UniProt P18031) | 0.069 |
| PPP2R5C isoform 5 (UniProt Q13362) | 0.054 |
| POLD3 (UniProt Q15054) | 0.021 |
| PIP4K2A (UniProt P48426) | 0.014 |
| PDS5A (UniProt Q29RF7) | 0.008 |
| PFN1 (UniProt P07737) | -0.004 |
| PLXNB2 (UniProt O15031) | 0.027 |
| PFAS (UniProt O15067) | -0.008 |
| PITRM1 isoform 2 (UniProt Q5JRX3) | 0.006 |
| PPP1R8 (UniProt Q12972) | -0.014 |
| PLEKHF1 (UniProt Q96S99) | 0.02 |
| PRKACB isoform 2 (UniProt P22694) | -0.001 |
| PIP4K2C (UniProt Q8TBX8) | -0.06 |

| Target | log2 fold change |
| --- | --- |
| PDPK1 (UniProt O15530) | -0.029 |
| PIK3C3 (UniProt Q8NEB9) | -0.042 |
| PHOSPHO2 (UniProt Q8TCD6) | -0.184 |
| PFKP (UniProt Q01813) | -0.012 |
| PHKG2 (UniProt P15735) | -0.051 |
| PPCDC (UniProt Q96CD2) | 0 |
| PDE2A (UniProt O00408) | 0.049 |
| PRKCB isoform 2 (UniProt P05771) | 0.035 |
| PIP4P2 (UniProt Q8N4L2) | 0.061 |
| PHKA1 (UniProt P46020) | 0.009 |
| PIK3R2 (UniProt O00459) | 0.009 |
| PSMB9 (UniProt P28065) | -0.087 |
| PHACTR4 isoform 2 (UniProt Q8IZ21) | -0.03 |
| PI4K2A (UniProt Q9BTU6) | -0.025 |
| PDE4DIP isoform 4 (UniProt Q5VU43) | -0.005 |
| PDXDC1 (UniProt Q6P996) | 0.01 |
| PPIL2 (UniProt Q13356) | 0.047 |
| PRRC2A (UniProt P48634) | -0.013 |
| PCBP3 (UniProt P57721) | 0.001 |

compound: Cc1ccc(-n2nc(C(C)(C)C)cc2NC(=O)Nc2ccc(OCCN3CCOCC3)c3ccccc23)cc1 [doramapimod]; assay: as above
Method in brief: as §1

| Target | log2 fold change |
| --- | --- |
| PUS1 (UniProt Q9Y606) | 0.006 |
| PTPN23 (UniProt Q9H3S7) | 0.016 |
| PDCD6IP (UniProt Q8WUM4) | 0.034 |
| PMS2 (UniProt P54278) | -0.038 |
| PSTPIP2 (UniProt Q9H939) | 0.002 |
| PUM1 isoform 3 (UniProt Q14671) | -0.315 (active) |
| PICALM (UniProt Q13492) | 0.028 |
| PTPN1 (UniProt P18031) | 0.059 |
| PPP2R5C isoform 5 (UniProt Q13362) | -0.005 |
| POLD3 (UniProt Q15054) | 0.001 |
| PIP4K2A (UniProt P48426) | -0.035 |
| PDS5A (UniProt Q29RF7) | 0.006 |
| PFN1 (UniProt P07737) | 0.007 |
| PLXNB2 (UniProt O15031) | -0.044 |
| PFAS (UniProt O15067) | 0.035 |
| PITRM1 isoform 2 (UniProt Q5JRX3) | -0.024 |
| PPP1R8 (UniProt Q12972) | -0.011 |
| PLEKHF1 (UniProt Q96S99) | 0.016 |
| PRKACB isoform 2 (UniProt P22694) | -0.023 |
| PIP4K2C (UniProt Q8TBX8) | 0.006 |

| Target | log2 fold change |
| --- | --- |
| PDPK1 (UniProt O15530) | -0.012 |
| PIK3C3 (UniProt Q8NEB9) | -0.005 |
| PHOSPHO2 (UniProt Q8TCD6) | -0.045 |
| PFKP (UniProt Q01813) | -0.015 |
| PHKG2 (UniProt P15735) | 0.031 |
| PPCDC (UniProt Q96CD2) | 0.024 |
| PDE2A (UniProt O00408) | -0.057 |
| PRKCB isoform 2 (UniProt P05771) | 0.009 |
| PIP4P2 (UniProt Q8N4L2) | 0.033 |
| PHKA1 (UniProt P46020) | 0.024 |
| PIK3R2 (UniProt O00459) | 0.014 |
| PSMB9 (UniProt P28065) | -0.033 |
| PHACTR4 isoform 2 (UniProt Q8IZ21) | -0.003 |
| PI4K2A (UniProt Q9BTU6) | -0.008 |
| PDE4DIP isoform 4 (UniProt Q5VU43) | 0 |
| PDXDC1 (UniProt Q6P996) | 0.007 |
| PPIL2 (UniProt Q13356) | 0.043 |
| PRRC2A (UniProt P48634) | -0.073 |
| PCBP3 (UniProt P57721) | 0.014 |
